Reference: PubChem BioAssay
Active and inactive are the calls of the source.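 Rule for the calls: active = RAM network inhibition above 8.4% in each of two replicates, 3 SD over the compound average; inconclusive = above 8.4% inhibition in only one replicate; inactive = 8.4% inhibition or less in each replicate.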 Non-standard residues stand in square brackets, D forms with d. Residues, ends and D or L forms follow the SMILES beside them. ξ: configuration not given here. *: point of attachment. Cbz = O=C(OCc1ccccc1)*; ξV = CC(C)C(N)C(=O)O; OtBu = CC(C)(C)O*

experiment: RAM signaling pathway blockade in yeast – S. cerevisiae, Pdr1DBD-CYC8 efflux-inhibited sensitized strain, primary screen (AID 1298);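 note: 0% = DMSO untreated cells without growth and 100% = 10 µM 1-NA-PP1 full growth; higher means more yeast growth rescued from 5-FOA killing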; conditions: S. cerevisiae cbk1-as DSE1-URA3 strain, 5-FOA growth OD615, 2 d; at 50 µM; stronger effect = higher value

Structure (SMILES) | RAM network inhibition
Cc1nnc(NC(=O)CSc2nnc(Cc3cccn3C)n2-c2cccc(C(F)(F)F)c2)s1 | 3.85% (inactive)
O=S(=O)(c1cccs1)n1nnc2ccccc21 | 0.48% (inactive)
CC(C)N(CCCNC(=O)CC1Oc2ccccc2NC1=O)Cc1ccccc1 (stereo not given) | 3.18% (inactive)
O=C(Nc1ccccc1C(=O)NC(Cc1c[nH]c2ccccc12)C(=O)O)c1ccco1 (stereo not given) | 2.94% (inactive)
COCCCN(C(=O)Nc1ccc(C)c(C)c1)C(C)c1ccccn1 (stereo not given) | 5.96% (inactive)
O=C(Cn1c(=O)sc2ccccc21)Nc1ccccc1C(=O)O | 2.02% (inactive)
CCCCNc1cc(=O)n(C)c(=O)[nH]1 | 2.98% (inactive)
C=CCc1cc(/C=N/n2cnnc2)cc(OCC)c1O | 0.6% (inactive)
O=C(c1cnc2n(c1=O)CCS2)N1CCN(C(c2ccccc2)c2ccc(Cl)cc2)CC1 (stereo not given) | 2.72% (inactive)
COc1cccc(-c2nnc3n2N=C(C(C)(C)C)CS3)c1 | 2.49% (inactive)
CC1=C(C(N)=O)C(c2ccccn2)n2nc(SCc3ccccc3Cl)nc2N1 (stereo not given) | 0.26% (inactive)
Cc1nnc(SCC(=O)N2CCOCC2)n1C | 2.02% (inactive)
CCc1nnc(NC(=O)CCC(=O)O)s1 | 2.03% (inactive)
O=C(Nc1cccc(F)c1)c1ccc(S(=O)(=O)N2CCOCC2)cc1 | -1.21% (inactive)
O=C(NCc1ccc2c(c1)OCO2)C1CC(=O)N(CCc2ccccc2)C1 (stereo not given) | 2.32% (inactive)
COc1cc(OC)c(NC(=O)c2ccc(Br)o2)cc1Cl | 10.5% (inactive)
CCOc1ccc2nc(N3CCC(C(=O)Nc4nnc(CC)s4)CC3)sc2c1 | 6.98% (inactive)
CC(C)C(NC(=O)OCc1ccccc1)C(=O)NCC(=O)OC(C)(C)C (stereo not given) (Cbz-[ξV]-Gly-OtBu) | 3.16% (inactive)
Cc1cc(Nc2ccc(F)cc2)n2nc(C)nc2n1 | 0.55% (inactive)
CCOc1ccc(NC(=O)CSc2nnc(Cn3c(=O)sc4ccccc43)n2C)cc1 | 7.78% (inactive)

Structure (SMILES) | RAM network inhibition
Cn1c(=O)cc(N2CCc3ccccc32)[nH]c1=O | -1.11% (inactive)
CC1(C)CC(=O)c2sc(NC(=O)C3CC3)nc2C1 | 1.56% (inactive)
CCN(CC)CCN1C(=O)C2C3c4ccccc4C(c4ccccc43)C2C1=O (stereo not given) | 1.71% (inactive)
CCCN1CCN(C(=O)C2CCN(S(=O)(=O)c3ccc4c(c3)oc(=O)n4C)CC2)CC1 | -1.87% (inactive)
C=CCn1c(SCC(=C)C)nc2c1c(=O)[nH]c(=O)n2C | 1.55% (inactive)
CCC(C)NC(=O)c1ccc(CS(=O)(=O)c2ccc(OC)cc2)o1 (stereo not given) | -2.32% (inactive)
CC(=O)C(C)Oc1ccc2c3c(c(=O)oc2c1)CCCC3 (stereo not given) | 0.72% (inactive)
C=CCOC(=O)c1[nH]c2c(c1C)C(=O)CC(c1cc(OC)c(OC)c(OC)c1)C2 (stereo not given) | 5.97% (inactive)
CCOc1nonc1C(=N)/C(C(C)=O)=C(\C)O | -0.48% (inactive)
Cc1ccc(Nc2nc(C3CC3)cs2)cc1 | 2.72% (inactive)
Cc1ccccc1CN1CCNC(=O)C1CC(=O)O (stereo not given) | -0.64% (inactive)
CCN1CCN(CCNC(=O)c2ccc(CS(=O)(=O)c3c(Cl)cccc3Cl)o2)CC1 | 1.59% (inactive)
COc1ccc(C(=O)N(Cc2nc(-c3ccc(C)cc3)no2)C(C)C)cc1OC | 5.36% (inactive)
COc1cc2c(cc1OC)C1=C(C#N)CC/C(=N\S(=O)(=O)c3ccccc3)N1CC2 | 2.61% (inactive)
Nc1nc2n(n1)C(c1ccco1)CC(c1ccc(F)cc1)N2 (stereo not given) | 4.49% (inactive)
C=CCN(c1ccccc1)S(=O)(=O)c1ccc2c(c1)oc(=O)n2C | 3.12% (inactive)
C#CCn1c(=NC(=O)c2cccs2)sc2cccc(OC)c21 | 7.2% (inactive)
CC(=O)N1CCN(c2ccc(NCc3ccc(F)cc3)cc2)CC1 | 2.34% (inactive)
CCn1c(SCC(=O)N2CCCC2)nc2c(c1=O)SC(C)C2 (stereo not given) | 3.14% (inactive)
CC(C)(CC(=O)O)Cc1nc(-c2ccc(Cl)cc2)no1 | -3.9% (inactive)
